Results: PubChem BioAssay (Tox21)
Values joined by “and” are separate entries in the source; they are usually repeats but may differ in a detail not shown here. Equal entries are not always repeated. Results filed as inconclusive are left out. Active and inactive are the calls of the source. Calls come from the whole dose curve; as a rule, active = well fitted curve in the direction sought with a large enough effect in the repeat runs; inconclusive = weak or mixed curves; inactive = no such curve, though single readings can be large; an effect the other way counts as inactive or inconclusive.

How the values were obtained:
[1] = A CellTox Green Cytotoxicity Assay to monitor cytotoxicity in HepG2 cells - 0 hour (AID 1224882); note: nearly all actives have a fitted effect of over 35% in size
Procedure, shortened: (§1)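 Fluorescent DNA-binding dye, 600 HepG2 cells/well, 5 h preincubation then compound in DMSO; same plates read at 0–40 h, 37 C.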

[2] = A CellTox Green Cytotoxicity Assay to monitor cytotoxicity in HepG2 cells - 32 hour (AID 1224883); note: nearly all actives have a fitted effect of over 50% in size; note: potency is the fitted concentration of half-maximal effect
Procedure, shortened: as §1

[3] = A CellTox Green Cytotoxicity Assay to monitor cytotoxicity in HEK293 cells - 8 hour (AID 1224884); note: nearly all actives have a fitted effect of over 35% in size; note: potency is the fitted concentration of half-maximal effect
Procedure, shortened: (§2)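 Homogeneous no-lysis format: HEK293 cell suspension mixed with CellTox Green reagent, seeded, incubated 5 h at 37 C/5% CO2, then dosed by pintool with compound in DMSO.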

[4] = qHTS RealTime-Glo MT Cell Viability Assay in HepG2 cells - 16 hour (AID 1224885); note: nearly all actives have a fitted effect of over 50% in size; note: potency is the fitted concentration of half-maximal effect
Procedure, shortened: (§3)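 HepG2 suspension premixed with RealTime-Glo reagents is plated at 600 cells per well and left 5 h at 37 C/5% CO2. Compounds in DMSO then go in, and bioluminescence reflecting viable cell number is recorded over 40 h.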

[5] = qHTS RealTime-Glo MT Cell Viability Assay in HEK293 cells - 24 hour (AID 1224886); note: nearly all actives have a fitted effect of over 50% in size; note: potency is the fitted concentration of half-maximal effect
Procedure, shortened: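 Reads taken at 0, 8, 16, 24, 32 and 40 h from the same wells. HEK293 cells (600/well) carried RealTime-Glo reagents from seeding, with compound added after a 5 h settle at 37 C.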

[6] = qHTS RealTime-Glo MT Cell Viability Assay in HEK293 cells - 8 hour (AID 1224887); note: nearly all actives have a fitted effect of over 50% in size; note: potency is the fitted concentration of half-maximal effect
Procedure, shortened: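 Measured as luminescence from the same continuously cultured HEK293 wells at successive time points (0, 8, 16, 24, 32, 40 h) after compound addition. Reagent present from seeding; dosing at 5 h; incubation 37 C.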

[7] = A CellTox Green Cytotoxicity Assay to monitor cytotoxicity in HEK293 cells - 16 hour (AID 1224888); note: nearly all actives have a fitted effect of over 35% in size; note: potency is the fitted concentration of half-maximal effect
Procedure, shortened: as §2

[8] = qHTS RealTime-Glo MT Cell Viability Assay in HepG2 cells - 0 hour (AID 1224889); note: nearly all actives have a fitted effect of over 50% in size
Procedure, shortened: as §3

[9] = A CellTox Green Cytotoxicity Assay to monitor cytotoxicity in HepG2 cells - 8 hour (AID 1224890); note: nearly all actives have a fitted effect of over 45% in size; note: potency is the fitted concentration of half-maximal effect
Procedure, shortened: as §1

[10] = qHTS assay to identify small molecule antagonists of the estrogen receptor alpha (ER-alpha) signaling pathway using the BG1 cell line in the presence of 0.1 nM 17-beta-estradiol - cell viability counter screen (AID 1259241); note: nearly all actives have a fitted effect of over 40% in size
Procedure, shortened: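 VM7Luc4E2, 4,000 cells/well, phenol red-free medium + 10% charcoal-stripped FBS; 24 hr plating; cpd + 0.1 nM E2 final, 22 hr 37C/5% CO2; CellTiter-Fluor 30 min, fluorescence.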

Measured: Potency

CCc1ccc(C)nc1
inactive: all assays above

CCOCN(C(=O)CS(=O)(=O)O)c1c(C)cccc1CC
inactive: all assays above

NCCCCCCNCCCCCCN
not listed: [10]
inactive: all other assays above

CC1CNCC(C)O1 (stereo not given)
inactive: all assays above

Cn1cnc2ncnc(N)c21
inactive: all assays above

CCCCCCCCCCCCCC[n+]1ccccc1
inactive: [1] | [8]
active: [2] 11 µM | [3] 54.9 µM | [4] 21.9 µM | [5] 6.16 µM | [6] 54.9 µM | [7] 54.9 µM | [9] 49 µM

C=CC/C=C/C/C=C/C/C=C/C
inactive: all assays above

CC1=CCC(=O)O1
inactive: all assays above

CCOCOCC
inactive: all assays above

CCN(CC)c1cccc(C)c1
inactive: all assays above

[O]=[Zr]
inactive: all assays above

OCCCS
inactive: all assays above

COc1nccnc1CC(C)C
inactive: all assays above

Clc1nc2ccccc2s1
inactive: all assays above

C[C@H]1O[C@@H](O[C@H]2[C@@H](O)C[C@H](O[C@H]3[C@@H](O)C[C@H](O[C@H]4CC[C@@]5(C)[C@H](CC[C@@H]6[C@@H]5C[C@@H](O)[C@]5(C)[C@@H](C7=CC(=O)OC7)CC[C@]65O)C4)O[C@@H]3C)O[C@@H]2C)C[C@H](O)[C@@H]1O
active: [5] 69.2 nM and 61 nM
inactive: all other assays above

CCCCCCCCCCc1ccccc1
inactive: all assays above

Clc1cccnc1
inactive: all assays above

CC(COC(=O)c1ccccc1)OC(=O)c1ccccc1 (stereo not given)
inactive: all assays above

CCC(C)c1ccccc1 (stereo not given)
inactive: all assays above

CSc1ccc2c(c1)N(CCC1CCCCN1C)c1ccccc1S2 (stereo not given)
active: [2] 34.5 µM and 23.9 µM | [3] 34.5 µM | [4] 54.7 µM and 23.9 µM | [5] 15.4 µM | [6] 19.4 µM | [7] 30.8 µM
inactive: [1]

CC(C)=CC1CC(C)CCO1 (stereo not given)
inactive: all assays above
